± gives the uncertainty stated by the source. The full ranking holds about 9,900 compounds; the median of “viability index relative to DMSO control” is about 1, and the lowest 2% start at about 0.85. The full list was thinned out, with the lowest values kept by preference.
The compounds below were run on Plasmodium falciparum NF54 stage V gametocytes (assay: viability index relative to DMSO control (fraction); higher = less gametocyte killing). Settings: 2.5 µM, library set: Broad Institute DOS, incubation time: 72 h.
Experimental: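 Broad DOS informer set and blood-stage-active DOS compounds screened in duplicate at 2.5 µM against P. falciparum NF54 stage V gametocytes with the serum-free one-step SaLSSA (1536-well): 72 h at 37 °C under low oxygen, then saponin lysis and MitoTracker Red CMXRos staining, with high-content imaging. Viability index = viable-object count divided by the plate mean of DMSO wells (0 = killed, about 1 = inactive).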

In order of rising viability index:
1. O=C1CNC[C@H]2[C@@H](c3ccc(Br)cc3)[C@H](CO)N12  0.837 ± 0.14
2. O=C(Cc1ccncc1)N1CCCCN2[C@@H](CO)[C@H](c3ccc(C#Cc4ccccc4F)cc3)[C@@H]2C1  0.84 ± 0.22
3. O=C(Cc1ccncc1)N1CCCCN2[C@H](CO)[C@@H](c3ccc(C#Cc4ccccc4F)cc3)[C@@H]2C1  0.9619 ± 0.0014
4. O=C(Cc1ccncc1)N1CCCCN2[C@@H](CO)[C@@H](c3ccc(C#Cc4ccccc4F)cc3)[C@@H]2C1  0.964 ± 0.047
5. O=C1CNC[C@@H]2[C@H](c3ccc(Br)cc3)[C@H](CO)N12  0.992 ± 0.074
6. O=C1CNC[C@H]2[C@H](c3ccc(Br)cc3)[C@H](CO)N12  1.05 ± 0.023
7. C[C@@H]1CN([C@@H](C)CO)C(=O)CCCn2cc(nn2)CO[C@@H]1CN(C)C(=O)Oc1ccc2ccccc2c1  1.05 ± 0.019
8. COc1cccc(-c2ccc([C@H]3[C@@H](CO)N4CCCCN(C(=O)Cc5ccncc5)C[C@H]34)cc2)c1  1.06 ± 0.046
9. C/C=C/c1ccc([C@@H]2[C@@H]3CN(C(=O)C4CCOCC4)C[C@H]2N3)cc1  1.06 ± 0.011
10. O=C(O)C[C@@H]1CC[C@H]2NC[C@@H](O)COC[C@@H]2O1  1.13 ± 0.034

Reference: the supplement of paper PMC4723716
